Beta cell apopt: inhibitors of cytokine-induced beta cell apoptosis, primary screen, luminescence. INS-1E cytokine-induced death, ATP luminescence, 48 h; percent of positive-control rescue, neutral wells zero. protection from apoptosis, % (test concentration not listed). 0.8% of 300,000 active. AID 435005, 2010;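 active = Every replicate reaches about 75%, or at least half do and their mean reaches it too, limit read from the data; inconclusive = At least half of replicates reach the limit but their mean does not; inactive = Under half of replicates reach the limit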;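 note: 0% = cytokine-treated negative control wells and 100% = positive control rescue; higher means more ATP so stronger rescue from cytokine killing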
SKKanGAS inh: S. pyogenes SKKanGAS growth inhibitors in kanamycin, primary screen, streptokinase expression inhibitor project, SKKanGAS strain, BacTiter-Glo luminescence; AID 1662, 2009; inhibition, % at 7.5 µM; 6 h; 1.3% of 300,000 active;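 active = mean replicate score, as percent of positive control median, at least 50; inconclusive = mean below 50 but one replicate at or above 50; inactive = mean and every replicate below 50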;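 note: strain carries kanamycin resistance gene driven by streptokinase promoter and grows in 40 µg/ml kanamycin; loss of luminescence reflects streptokinase promoter inhibition or plain growth inhibition; 0% = median of DMSO wells and 100% = positive control at its reference dose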
Mdm2 MdmX PPI: inhibitors of human Mdm2-MdmX association, primary screen, cell-based, luminescence, split luciferase, SaOS-2, uHTS; SaOS-2 split-luciferase Mdm2/MdmX complementation; inhibition, % at 8 µM; 3% of 330,000 active; Protein Mdm4 (Homo sapiens) + E3 ubiquitin-protein ligase Mdm2 (Homo sapiens), …;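 active = inhibition of at least 50% at 8 µM in the primary screen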
NR3A LBD binder: binders of NR3A ligand-binding domain, primary screen, biophysical, differential scanning fluorimetry, uHTS; Glutamate receptor ionotropic, NMDA 3A (GRIN3A) ligand-binding domain; NR3A LBD differential scanning fluorimetry, Tm shift; 0% = protein alone, 100% = glycine-bound protein; Tm shift relative to glycine control, % at 25 µM; 2.5% of 340,000 active;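 active = melting temperature shift of at least 10% of the positive control shift, at one fixed dose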
CSC inhib: cancer stem cell viability inhibitors, primary screen, luminescence; AID 2717, 2010; inhibition, % at 7.5 µM; 1.1% of 300,000 active; cancer stem cell-like cells viability; in the data active = inhibition above about 75%; inconclusive = no clear call, values can overlap the other calls; tested in HMLE shEcad cells
MPTP block: mitochondrial permeability transition pore inhibitors, primary screen, biochemical, isolated mouse mitochondria, absorbance; Ca2+ swelling absorbance, 30 min; inhibition, % at 10 µM; 1.4% of 360,000 active; AID 602449, 2012;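 active = inhibition of 50% or more, scaled per plate between neutral and stimulator controls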;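 note: 0% = DMSO wells given calcium and 100% = 1 mM EGTA wells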
Mdm2 MdmX conf: Mdm2-MdmX complex disruptors, retested hits, confirmation, luminescence, single concentration. AID 489028, 2010. inhibition, % at 8 µM. 55% of 10,000 active. Mdm2-MdmX binding, luminescent assay. shares compounds with Mdm2 MdmX PPI; in the data active = inhibition above about 40%
FLuc counter: full-length luciferase signal inhibition, confirmation, counter-screen for Mdm2/MdmX interaction inhibitor project, cell-based, single concentration, SaOS-2 | shares compounds with Mdm2 MdmX PPI | SaOS-2 full-length luciferase counterscreen, luminescence | inhibition, % at 8 µM | 77% of 6,200 active;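 active = mean inhibition at 8 µM reaching about 37%, which flags the compound as non-specific, limit read from the data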;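 note: p53-null SaOS-2 cells with luciferase driven by a doxycycline-inducible promoter; compound on cells about two nights before reading with doxycycline added after day one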
MPTP counter: fluorescence retest of MPTP screen hits in isolated mitochondria, single concentration; shares compounds with MPTP block; membrane potential, Rhodamine 123 fluorescence; inhibition, % at 10 µM; 78% of 5,000 active; AID 624504, 2012; in the data active = inhibition above about 22%;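 note: 0% = DMSO vehicle and 100% = positive control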
MPTP swell DR: mitochondrial permeability transition pore inhibitors, dose response, biochemical, absorbance, uHTS hits | isolated mitochondria swelling | shares compounds with MPTP block | IC50, µM | 58% of 780 active; in the data active = IC50 below about 20 µM
MPTP cs DR: fluorescent counter-screen in isolated mitochondria, dose response, counter-screen for MPTP inhibitor project, biochemical, fluorescence, uHTS hits | isolated mitochondria counterscreen, fluorescence read-out | 49% of 780 active | shares compounds with MPTP block | AID 651564, 2012 | IC50, µM; in the data active = IC50 below about 80 µM
Numbers without * were called inactive; i = inactive; ? = inconclusive; . = no result shown; ! = not active in a repeat. This is a sample that favours compounds with a hit; in the whole collection about 6.9% have one here.

SMILES | Beta cell apopt | SKKanGAS inh | Mdm2 MdmX PPI | NR3A LBD binder | CSC inhib | MPTP block | Mdm2 MdmX conf | FLuc counter | MPTP counter | others
N#C/C(=C\c1ccc(N2CCCCC2)c([N+](=O)[O-])c1)c1nn(-c2ccccc2)c(N)c1C#N | 28.0 | 40.9 | 7.1 | -2.6 | 57.8 | 0.2 | . | . | .
COc1ccc(-c2ccc3oc(-c4ccc(OC)cc4)c(-c4ccc(OC)cc4)c3c2)cc1 | 1.8 | -5.2 | 4.4 | 0.3 | 13.6 | 0.6 | . | . | .
CN1CCC2(CC1)Nc1nc(SCc3ccc(Cl)cc3)nn1C1=C2CN(C)CC1 | -7.3 | 3.3 | 53.4* | 0.5 | 3.8 | 63.4* | 33.6 | . | -14.2 | MPTP swell DR=9.72*;MPTP cs DR=>80
Cc1cc(Cl)ccc1OCC(=O)OCC(=O)c1c(N)n(C)c(=O)n(C)c1=O | 0.1 | . | 20.7 | 2.2 | . | 0.5 | . | . | .
O=C(NCCCNC(=O)c1ccccn1)c1ccc(Cl)cc1 | -2.7 | 0.2 | -2.7 | -2.4 | -2.4 | 0.0 | . | . | .
Cc1cccc(C(=O)NC(NC(=S)Nc2ccc(S(N)(=O)=O)cc2)C(Cl)(Cl)Cl)c1 (centres undefined) | . | 2.3 | -19.8 | -0.1 | . | -0.3 | . | . | .
CN(C)Cc1ccccc1C(O)(c1ccccc1)c1ccccc1 | -4.1 | 5.0 | 14.4 | -1.2 | 5.1 | 0.5 | . | . | .
CCOC(=O)N1CCN(C(=O)CSc2nc(=O)n3ccccc3n2)CC1 | -9.5 | 22.6 | 21.9 | 4.5 | . | -0.5 | . | . | .
NCCNC(=O)c1c(O)c2cccc3c2n(c1=O)CCC3 | . | 5.5 | -22.4 | 2.9 | . | -1.3 | . | . | .
CN1CCN(CCCN2c3ccccc3Sc3ccc(Cl)cc32)CC1 | 3.0 | 6.2 | 54.1* | -2.2 | 93.7*! | 91.9* | 31.9 | . | -18.6
O=C(NCc1nnnn1-c1ccc(Cl)cc1)c1ccc(Br)o1 | -2.4 | -7.9 | 11.7 | 0.8 | 4.9 | -1.1 | . | . | .
COc1ccc(C(CNC(=O)c2oc3cc(C)c(Cl)cc3c2C)N2CCCCC2)cc1 (centres undefined) | -2.6 | -13.8 | 82.2* | 1.6 | 10.9 | 71.3* | 36.4 | . | -8.1 | MPTP swell DR=i;MPTP cs DR=>80
COc1ccc(-c2csc(NC(=O)c3ccccc3NS(=O)(=O)c3ccc(F)c(F)c3)n2)cc1 | 86.7* | 84.0* | 90.2* | 16.2* | 114.0* | 91.8* | 90.5* | 22.0 | 1.4
COc1cc(NS(=O)(=O)c2ccc(NC(=S)NC(=O)c3cccs3)cc2)nc(OC)n1 | -2.3 | 19.8 | 8.9 | -3.3 | 9.1 | -3.0 | . | . | .
O=C(NC(=S)Nc1nc2c(s1)CSc1ccccc1-2)c1ccccc1 | 17.4 | 37.5 | 68.1* | 5.0 | -5.7 | 94.8* | 7.8 | . | 90.8*
O=C(Nc1cccc(Cl)c1)Nc1csc([N+](=O)[O-])c1 | 126.2* | 51.1* | 89.5* | 31.1* | ? | 72.0* | 87.3* | 39.4* | 69.4*
CC(C)S(=O)(=O)c1csc(NC(=O)Nc2cc(Cl)ccc2Cl)c1Cl | 21.8 | 58.2* | 61.6* | 6.7 | 65.6 | 86.1* | 38.2 | 93.3* | 76.1*
Cc1ccc(OC(F)F)c(NC(=O)Nc2cccc(C(F)(F)F)c2)c1 | 66.3 | 38.6 | 88.0* | 28.9* | 5.3 | 96.0* | 59.2* | 23.7 | 73.3*
COc1ccc(Nc2nc(-c3cccc([N+](=O)[O-])c3)nc3ccccc23)cc1 | 11.3 | 30.4 | 55.1* | 46.2* | 123.7* | 53.2* | 14.5 | . | 25.2*
O=C(N/N=C/c1cccn1-c1ccc([N+](=O)[O-])cc1)c1cccnc1 | . | -0.1 | 19.7 | -0.4 | -5.5 | 1.8 | . | . | .
O=C(N/N=C/c1cn(-c2ccccc2)nc1-c1cccs1)c1ccc(Cl)cc1 | 48.5 | 20.0 | 51.7* | 26.5* | -6.9 | 69.7* | 31.1 | . | 65.0*
CCCN1C(=O)/C(=C\c2ccncc2)SC1=Nc1ccccc1 | -9.3 | -0.1 | 5.8 | 8.6 | . | 1.3 | . | . | .
CCCCCCc1cc2cc(C(=O)Nc3ccccc3OC)c(=O)oc2cc1O | 19.4 | 5.4 | 95.3* | -11.7 | 19.5 | 57.0* | 8.9 | . | -5.3 | MPTP swell DR=2.57*;MPTP cs DR=<2.5*
Cc1ccc(S(=O)(=O)N2CCN(CC(=O)N/N=C\c3ccc(O)c(O)c3)CC2)cc1 | -1.9 | -4.7 | 20.8 | 0.4 | 11.6 | 10.4 | . | . | .
O=C(CNC(=O)Cc1ccccc1)NCc1cccc(C(F)(F)F)c1 | -4.8 | 6.9 | 16.7 | -0.5 | . | -1.6 | . | . | .
SMILES | Beta cell apopt | SKKanGAS inh | Mdm2 MdmX PPI | NR3A LBD binder | CSC inhib | MPTP block | Mdm2 MdmX conf | FLuc counter | MPTP counter | others
CCOc1ccccc1NCc1cc(=O)oc2cc(C)c(O)cc12 | 9.1 | -5.3 | 6.8 | 0.1 | 2.6 | 1.1 | . | . | .
CCOc1ccc2c(C)nc(NC3=NC(C)(C)C=C(C)N3)nc2c1 | -0.9 | -1.1 | 50.4* | -3.1 | 25.4 | 58.7* | 33.9 | . | 6.0 | MPTP swell DR=i;MPTP cs DR=7.66*
COc1ccccc1NS(=O)(=O)c1cccc(C(=O)N(C)Cc2cccs2)c1 | -3.8 | 0.4 | -16.7 | 0.4 | . | -0.1 | . | . | .
CCCCCn1cnc2sc(CC)cc2c1=O | 0.7 | 5.9 | -69.6 | 8.2 | 5.9 | 0.4 | . | . | .
COc1ccc(CNC(=O)Cn2c(=O)n(CC(=O)N3CCCCC3)c(=O)c3sccc32)cc1 | 0.3 | -4.8 | 7.2 | -1.9 | 8.9 | -0.5 | . | . | .
CC(C)(C)c1ccc(OCCCC(=O)NNC(=O)c2ccccc2O)cc1 | . | 2.3 | 58.1* | . | 31.7 | 69.4* | 66.1* | 45.2* | 81.9*
CCCCCCc1cc2cc(-c3nnc(-c4ccccc4O)o3)c(=O)oc2cc1O | 106.4* | 98.4* | 73.2* | 28.6* | 109.5* | 103.9* | 91.5* | 22.4 | 4.9

Bioassay records as filed in PubChem.
